We go through 16 compounds from ChEMBL document CHEMBL1961873, “Compounds: GSK PKIS; Assays: Nanosyn kinase panel” (2012).

Test [1] concerns the target Leukocyte tyrosine kinase receptor (Homo sapiens) (UniProt P29376). To be noted: at 1 µM.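 Also: each value is the mean inhibition of LTK.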
The target of test [2] is Tyrosine-protein kinase Lyn (Homo sapiens) (UniProt P07948). The settings on record: at 0.1 µM.
Test [3] has the same target. The settings on record: at 1 µM.
Test [4] has the same target. To be noted: at 0.1 µM. This is another data set of the same source.
Test [5] shares this target. To be noted: at 1 µM. This is another data set of the same source.
Test [6] concerns the target T1, Tyrosine-protein kinase Mer (Homo sapiens) (UniProt Q12866).
T1 sequence (whole entry): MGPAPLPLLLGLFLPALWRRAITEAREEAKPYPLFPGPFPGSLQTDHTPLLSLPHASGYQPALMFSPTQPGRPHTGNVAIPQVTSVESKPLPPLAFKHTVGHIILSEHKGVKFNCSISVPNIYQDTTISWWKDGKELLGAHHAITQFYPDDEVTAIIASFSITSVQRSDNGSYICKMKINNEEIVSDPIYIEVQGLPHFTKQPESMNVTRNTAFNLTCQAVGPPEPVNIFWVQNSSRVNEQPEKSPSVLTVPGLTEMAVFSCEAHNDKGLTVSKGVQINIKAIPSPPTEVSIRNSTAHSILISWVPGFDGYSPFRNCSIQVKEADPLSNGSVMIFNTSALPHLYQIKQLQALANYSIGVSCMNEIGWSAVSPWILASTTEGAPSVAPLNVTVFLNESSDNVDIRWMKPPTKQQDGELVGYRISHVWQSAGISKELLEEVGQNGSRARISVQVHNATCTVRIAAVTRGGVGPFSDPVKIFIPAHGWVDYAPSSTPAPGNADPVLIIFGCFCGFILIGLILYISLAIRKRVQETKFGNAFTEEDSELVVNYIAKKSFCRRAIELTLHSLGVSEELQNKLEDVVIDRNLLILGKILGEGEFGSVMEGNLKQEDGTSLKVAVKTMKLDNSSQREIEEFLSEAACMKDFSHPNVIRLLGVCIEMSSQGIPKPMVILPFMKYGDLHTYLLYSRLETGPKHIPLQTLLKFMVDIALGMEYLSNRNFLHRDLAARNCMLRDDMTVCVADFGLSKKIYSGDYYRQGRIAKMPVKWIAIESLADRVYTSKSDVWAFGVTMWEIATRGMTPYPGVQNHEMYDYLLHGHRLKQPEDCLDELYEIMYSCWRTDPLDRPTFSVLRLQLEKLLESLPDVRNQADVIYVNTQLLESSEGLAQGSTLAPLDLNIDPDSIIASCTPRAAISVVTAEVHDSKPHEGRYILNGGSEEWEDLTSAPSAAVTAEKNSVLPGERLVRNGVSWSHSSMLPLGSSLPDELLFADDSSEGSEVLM
The settings on record: at 0.1 µM.

The target of test [7] is T1, Tyrosine-protein kinase Mer (Homo sapiens). The settings on record: at 1 µM.
The target of test [8] is Hepatocyte growth factor receptor (Homo sapiens) (UniProt P08581). The settings on record: at 0.1 µM.
Hepatocyte growth factor receptor (Homo sapiens), sequence (P08581 whole entry): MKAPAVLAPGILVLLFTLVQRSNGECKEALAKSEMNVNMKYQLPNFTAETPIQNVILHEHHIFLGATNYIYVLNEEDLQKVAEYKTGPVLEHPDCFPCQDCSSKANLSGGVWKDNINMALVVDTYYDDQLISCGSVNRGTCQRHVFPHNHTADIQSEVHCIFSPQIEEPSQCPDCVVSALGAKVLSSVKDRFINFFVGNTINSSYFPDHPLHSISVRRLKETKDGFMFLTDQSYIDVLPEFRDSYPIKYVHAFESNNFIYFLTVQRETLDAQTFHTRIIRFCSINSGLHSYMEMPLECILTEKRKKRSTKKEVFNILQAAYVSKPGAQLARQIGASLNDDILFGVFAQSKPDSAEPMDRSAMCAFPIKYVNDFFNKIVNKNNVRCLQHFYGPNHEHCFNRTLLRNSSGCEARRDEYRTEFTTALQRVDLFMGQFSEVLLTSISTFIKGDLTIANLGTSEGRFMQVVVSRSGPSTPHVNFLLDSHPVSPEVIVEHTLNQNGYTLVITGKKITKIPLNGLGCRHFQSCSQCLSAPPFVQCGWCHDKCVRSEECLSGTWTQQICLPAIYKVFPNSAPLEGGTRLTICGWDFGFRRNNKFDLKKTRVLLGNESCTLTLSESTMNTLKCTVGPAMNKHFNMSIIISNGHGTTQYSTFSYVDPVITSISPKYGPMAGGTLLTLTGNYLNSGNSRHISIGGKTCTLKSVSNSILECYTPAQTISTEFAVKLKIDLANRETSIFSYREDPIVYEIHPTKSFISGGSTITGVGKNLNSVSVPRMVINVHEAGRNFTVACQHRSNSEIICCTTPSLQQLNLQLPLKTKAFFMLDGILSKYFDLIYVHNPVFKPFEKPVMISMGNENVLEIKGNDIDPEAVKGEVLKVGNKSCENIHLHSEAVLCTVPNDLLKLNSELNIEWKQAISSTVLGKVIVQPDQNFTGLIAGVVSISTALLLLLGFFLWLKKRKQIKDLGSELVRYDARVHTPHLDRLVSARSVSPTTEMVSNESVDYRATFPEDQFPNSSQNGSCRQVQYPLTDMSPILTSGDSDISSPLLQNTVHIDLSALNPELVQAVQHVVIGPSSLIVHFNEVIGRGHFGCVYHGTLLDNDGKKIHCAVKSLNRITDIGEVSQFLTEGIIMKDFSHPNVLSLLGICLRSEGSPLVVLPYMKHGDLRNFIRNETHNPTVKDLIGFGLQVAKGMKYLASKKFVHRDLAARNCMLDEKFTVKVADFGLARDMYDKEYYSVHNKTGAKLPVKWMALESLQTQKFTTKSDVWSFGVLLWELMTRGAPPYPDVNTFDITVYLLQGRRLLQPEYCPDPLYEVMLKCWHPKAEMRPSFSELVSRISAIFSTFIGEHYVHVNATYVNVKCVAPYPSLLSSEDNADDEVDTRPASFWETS
For test [9] the target is unchanged. To be noted: at 1 µM.
For test [10], the target named is T2, Muscle, skeletal receptor tyrosine-protein kinase (Homo sapiens) (UniProt O15146).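 Also: values are mean inhibition of MuSK from the GSK PKIS kinase screening panel.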
T2 sequence (whole entry): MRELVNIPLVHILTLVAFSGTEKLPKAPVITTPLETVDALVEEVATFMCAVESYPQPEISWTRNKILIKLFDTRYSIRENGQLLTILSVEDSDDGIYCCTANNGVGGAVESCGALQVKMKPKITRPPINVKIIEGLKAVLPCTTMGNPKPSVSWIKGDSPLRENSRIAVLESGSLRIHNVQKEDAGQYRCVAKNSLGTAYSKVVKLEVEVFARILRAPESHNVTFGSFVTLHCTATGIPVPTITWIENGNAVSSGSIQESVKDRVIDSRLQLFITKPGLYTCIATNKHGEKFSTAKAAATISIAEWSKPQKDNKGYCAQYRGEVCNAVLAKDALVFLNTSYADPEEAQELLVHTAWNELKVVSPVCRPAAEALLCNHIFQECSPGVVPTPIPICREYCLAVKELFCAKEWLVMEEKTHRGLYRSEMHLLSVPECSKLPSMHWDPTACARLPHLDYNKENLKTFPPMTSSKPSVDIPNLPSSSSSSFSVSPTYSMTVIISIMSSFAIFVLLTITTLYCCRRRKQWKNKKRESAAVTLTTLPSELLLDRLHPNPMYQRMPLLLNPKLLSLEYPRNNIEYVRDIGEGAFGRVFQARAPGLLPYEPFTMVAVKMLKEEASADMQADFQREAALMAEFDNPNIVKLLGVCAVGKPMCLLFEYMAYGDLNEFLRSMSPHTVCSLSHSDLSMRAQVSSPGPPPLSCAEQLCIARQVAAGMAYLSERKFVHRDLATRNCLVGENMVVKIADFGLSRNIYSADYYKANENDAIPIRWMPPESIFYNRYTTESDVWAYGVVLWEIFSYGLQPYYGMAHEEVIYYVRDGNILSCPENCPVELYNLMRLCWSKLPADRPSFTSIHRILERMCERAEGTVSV
The settings on record: at 0.1 µM.

Where “and” joins values, the source holds several entries; their conditions need not be identical. Identical values can stand only once.

Tyrosine-protein kinase Lyn (Homo sapiens), sequence (P07948 2-512 limits assumed): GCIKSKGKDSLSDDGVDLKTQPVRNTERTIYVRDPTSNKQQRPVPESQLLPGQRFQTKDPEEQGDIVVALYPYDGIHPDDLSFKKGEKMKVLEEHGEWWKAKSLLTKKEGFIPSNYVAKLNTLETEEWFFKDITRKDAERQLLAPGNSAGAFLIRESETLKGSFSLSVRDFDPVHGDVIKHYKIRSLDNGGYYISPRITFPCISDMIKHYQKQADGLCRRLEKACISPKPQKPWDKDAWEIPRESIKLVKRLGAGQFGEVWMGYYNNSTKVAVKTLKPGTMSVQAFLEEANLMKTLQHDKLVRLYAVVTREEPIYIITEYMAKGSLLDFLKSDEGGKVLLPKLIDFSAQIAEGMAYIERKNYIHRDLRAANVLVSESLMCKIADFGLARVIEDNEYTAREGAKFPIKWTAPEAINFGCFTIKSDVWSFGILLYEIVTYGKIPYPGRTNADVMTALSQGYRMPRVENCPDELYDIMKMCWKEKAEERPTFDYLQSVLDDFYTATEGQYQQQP
Leukocyte tyrosine kinase receptor (Homo sapiens), sequence (P29376 whole entry): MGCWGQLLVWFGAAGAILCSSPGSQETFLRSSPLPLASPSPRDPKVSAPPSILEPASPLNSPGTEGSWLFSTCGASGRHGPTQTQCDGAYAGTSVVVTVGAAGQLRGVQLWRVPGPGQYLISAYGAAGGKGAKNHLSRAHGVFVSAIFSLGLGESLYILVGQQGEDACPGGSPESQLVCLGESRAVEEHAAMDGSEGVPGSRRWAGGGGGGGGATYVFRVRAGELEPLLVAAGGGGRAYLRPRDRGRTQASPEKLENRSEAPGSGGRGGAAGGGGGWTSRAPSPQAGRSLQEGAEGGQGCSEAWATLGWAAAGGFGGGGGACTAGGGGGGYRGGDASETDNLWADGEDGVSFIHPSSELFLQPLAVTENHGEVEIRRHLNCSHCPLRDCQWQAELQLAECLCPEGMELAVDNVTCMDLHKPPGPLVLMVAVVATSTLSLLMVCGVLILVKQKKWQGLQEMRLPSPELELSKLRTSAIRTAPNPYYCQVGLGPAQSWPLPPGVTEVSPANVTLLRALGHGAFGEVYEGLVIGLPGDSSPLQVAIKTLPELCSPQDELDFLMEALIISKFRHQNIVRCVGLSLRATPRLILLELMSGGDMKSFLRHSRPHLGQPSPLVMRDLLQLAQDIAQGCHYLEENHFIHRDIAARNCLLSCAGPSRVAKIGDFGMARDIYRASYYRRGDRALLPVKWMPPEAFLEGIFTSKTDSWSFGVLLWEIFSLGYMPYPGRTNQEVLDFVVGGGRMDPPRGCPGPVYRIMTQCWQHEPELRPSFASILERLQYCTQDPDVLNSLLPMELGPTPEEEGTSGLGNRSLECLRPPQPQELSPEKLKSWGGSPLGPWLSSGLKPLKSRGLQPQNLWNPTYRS

One may read the inhibition as the drop in the measured response relative to a control, in per cent. On to `CCS(=O)(=O)c1ccc(OC)c(Nc2ncc(-c3cccc(F)c3)o2)c1`, for which the inhibition in [1] is 6.89%; in test [2], 32.5%; in [3], 78.7%; in test [4], 26.3%; in test [5] it was 75.4%; in test [6], 2.9%. The inhibition in test [7] was 9.7%; in [8], 6.73%; in [9] it was 5.27%; in test [10], 3.58%.

With `CNC(=O)c1sc(-n2cnc3cc(OC)c(OC)cc32)cc1OCc1ccccc1C(F)(F)F`, the inhibition came to 3.95% in [1]; 3.05% in [2]; 8.91% in test [3]; 4.12% in [4]; 7.2% in test [5]; 0.56% in [6]. Also, the inhibition in test [7] came to 2.64%; in test [8], 1.53%; in test [9], 3.89%; in test [10] it was 2.71%.

For `CN1CCN(Cc2ccc(-c3cc4ncnc(Nc5ccc(OCc6cccc(F)c6)c(Cl)c5)c4s3)o2)CC1`, the inhibition was 6.82% and 9.25% in test [1]; 3.27% and 7.55% in [2]; 9.39% and 15.3% in [3]; 2.07% and 5.46% in [4]; 6.51% and 12% in [5]; 8.38% and 10.3% in test [6]. The inhibition was 48.5% and 49.4% in [7]; 11.1% and 5.95% in test [8]; 24.3% and 34.3% in test [9]; 0.99% and 4.74% in test [10].

Take `Nc1ncnc2occ(-c3ccc(NC(=O)Nc4cc(C(F)(F)F)ccc4F)cc3)c12`: the inhibition in [1] is 53.6% and 34%; in test [2] it was 20.4% and 9.18%; in test [3] it was 73.7% and 57.2%; in test [4], 17.2% and 6.3%; in test [5], 70.5% and 53.6%; in test [6], 4.87% and 1.22%. Besides, the inhibition is 34.7% and 21.6% in test [7]; 11% and 2.19% in [8]; 29.8% and 11% in test [9]; 87.2% and 84.2% in test [10].

With `CC1(C)CC(n2cnc(-c3ccc(F)cc3)c2-c2ccnc(N)n2)CC(C)(C)N1`, the inhibition in [1] was 0.76%; in test [2], 0.33%; in [3], 2.44%; in test [4] it was -0.62%; in test [5], 0.86%; in [6], 0.86%. For the same compound, the inhibition in [7] is 3.06%; in test [8], -5.05%; in test [9], 5.56%; in test [10] it was 0.69%.

Turning to `O=C(O[C@H]1CN[C@H](C#Cc2cc3ncnc(Nc4ccc(OCc5cccc(F)c5)c(Cl)c4)c3s2)C1)N1CCOCC1`, the inhibition in [1] was found to be 5.96%; in test [2], 5.44%; in test [3], 6.48%; in test [4], 2.24%; in test [5] it was 4.85%; in [6], 2.6%. Also, the inhibition in test [7] came to 5.1%; in test [8], 4.9%; in [9], 7.49%; in [10], 1.77%.

With `Fc1ccc(Nc2nccc(-c3c(-c4ccc(C(F)(F)F)cc4)nn4ncccc34)n2)cc1F`, the inhibition in [1] is 3.06%; in [2], 2.77%; in [3] it was 2.13%; in test [4], 1.22%; in [5], 0.38%; in test [6], 3.18%. In addition, the inhibition in test [7] was 2.81%; in test [8] it was 4.74%; in [9], 4.74%; in test [10], 2.34%.

Take `NS(=O)(=O)c1ccc(N/N=C2\C(=O)Nc3cccc(CCc4ccncc4)c32)cc1`: the inhibition was determined as 1.43% in [1]; 2.64% in [2]; 6.56% in test [3]; 2.69% in [4]; 5.45% in test [5]; 2.62% in test [6]. For the same compound, the inhibition worked out at 3.17% in test [7], 10.5% in [8], 15.4% in [9] and 12.2% in [10].

Consider `COc1ccc2ncn(-c3cc(O[C@H](C)c4ccccc4C(F)(F)F)c(C(N)=O)s3)c2c1`, for which the inhibition in [1] was 1.97%; in [2], 0.92%; in [3], 1.75%; in test [4], -0.04%; in test [5] it was 1.72%; in [6] it was -0.24%. Further, the inhibition in test [7] is 2.59%; in test [8], -3.32%; in test [9] it was 0.66%; in test [10], 3.55%.

On to `Cc1nnc(-c2cccc(-c3ccc(C(=O)NCC4CC4)cc3)c2)o1`, for which the inhibition stood at 4.76% in [1]; 7.2% in test [2]; 5.98% in test [3]; 3.09% in test [4]; 5.48% in [5]; 0.22% in [6]. For the same compound, the inhibition in test [7] came to 0.56%; in test [8] it was 3.78%; in test [9], 7.87%; in test [10], 2.8%.

`Cc1cc(O)cc(C)c1/C=C/c1cncc(C(N)=O)c1`: the inhibition in test [1] stood at 3.91%; in test [2], 14.8%; in test [3] it was 61%; in [4], 10.4%; in test [5] it was 57%; in [6], 1.5%. For the same compound, the inhibition in test [7] was found to be 2.49%; in [8] it was 0.96%; in test [9], 6.76%; in [10], 3.77%.

Take `CNC(=O)c1ncccc1Nc1nc(Nc2cc3c(cc2OC)CCCN3C(=O)CN(C)C)nc2[nH]ccc12`: the inhibition came out at 94.4% in [1]; 3.52% in test [2]; 4.53% in test [3]; 2.33% in test [4]; 3.27% in [5]; 0.94% in test [6]. Also, the inhibition in [7] turned out to be 4.5%; in [8] it was 6.6%; in [9], 10.1%; in test [10], 5.51%.

With `CS(=O)(=O)CCNCc1ccc(-c2ccc3ncnc(Nc4ccc(OCc5cccc(C(F)(F)F)c5)cc4)c3c2)o1`, the inhibition in test [1] is 4.64%; in test [2] it was 4.67%; in [3], 5.36%; in test [4] it was -0.37%; in test [5], 2.74%; in test [6], 1.26%. The inhibition in [7] is 7.4%; in test [8], 2.15%; in test [9] it was 4.91%; in test [10], 2.66%.

With `COC(=O)Nc1nc2cc(Oc3ccc(NC(=O)Nc4ccccc4)cc3)ccc2[nH]1`, the inhibition in test [1] stood at 4.01%; in [2], 3.96%; in test [3], 8.66%; in test [4], 2.63%; in test [5], 6.73%; in test [6], 1.34%. Moreover, the inhibition is 2.99% in test [7], 2.87% in [8], 18.7% in [9] and 3.96% in [10].

With `CCCNc1cccc(-n2ncc3c(N/N=C/c4ccncc4)ncnc32)c1`, the inhibition amounted to 4.23% in test [1]; 18% in test [2]; 69.6% in [3]; 15.4% in test [4]; 64.8% in test [5]; 6.21% in test [6]. Moreover, the inhibition in test [7] amounted to 25.6%; in test [8] it was 12.6%; in [9] it was 49%; in test [10] it was 8.51%.

For the compound `CCS(=O)(=O)c1ccc(OC)c(Nc2ncc(-c3cccc(C(C)=O)c3)o2)c1`, the inhibition came out at 3.34% in [1]; 11.3% in test [2]; 45.5% in [3]; 7.74% in [4]; 40.8% in [5]; 1.15% in [6]. Besides, the inhibition in [7] was found to be 2.12%; in [8] it was 1.95%; in [9], 7.9%; in [10], 2.82%.
